Values joined by “and” are separate entries in the source; they are usually repeats but may differ in a detail not shown here. Identical values can stand only once. Results filed as inconclusive are left out. A structure can be active in one record and inactive in another. Active and inactive are the calls of the source. Unless noted, calls follow the shape of the dose curve; as a rule, active = well fitted curve in the direction sought with a large enough effect; inconclusive = small, poorly fitted or top-dose-only effect, or another doubt; inactive = no such curve, though single readings can be large; an effect the other way counts as inactive or inconclusive.
What was measured:
[1] = biological target: Ubiquitin carboxyl-terminal hydrolase 2 (Homo sapiens) (UniProt O75604); assay: qHTS Validation Assay for Inhibitors of Ubiquitin-specific Protease USP2a Using CHOP2 as the Reporter (AID 463106)
Procedure, shortened: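 10nM USP2 core + cpd, 30min RT; add 25nM Ub-CHOP2/25nM substrate; 60min RT; FI 485/531nm. Buffer Tris pH 8.0, CaCl2, BME, CHAPS. Norm. to NEM = 100% inhibition; time-zero read flags fluorescent artifacts.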

[2] = biological target: Tumor susceptibility gene 101 protein (Homo sapiens) (UniProt Q99816); assay: qHTS Validation Assay for Iinhibitors of HIV-1 Budding by Blocking the Interaction of PTAP/TSG101 (AID 485342; calls by dose curve)
Procedure, shortened: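 Tsg101 binding domain (10 uM) with FITC-labeled PTAP peptide (50 nM) in HEPES pH 7.5 buffer, 20 min at r.t. with compounds. Binding measured by fluorescence polarization.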

[3] = biological target: Beta-2 adrenergic receptor (Homo sapiens) (UniProt P07550); assay: qHTS validation assay of beta-arrestin-biased ligands of beta2-adrenergic receptor (AID 485366)
Procedure, shortened: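 Luminescence from a tTA-responsive luciferase, induced when recombinant beta-arrestin is recruited to recombinant beta2-AR, served as the agonism signal. Cells were exposed to compound for 18 hr at 37 degrees C; titrations spanned up to 46 microM.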

[4] = biological target: Thioredoxin reductase 1, cytoplasmic (Rattus norvegicus) (UniProt O89049); assay: qHTS Assay for Substrates of Mammalian Selenoprotein Thioredoxin Reductase 1 (TrxR1) (AID 488772);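 also: NADPH fluorescence in the first read after selenite addition and not the 8 min delta; series mostly up to about 57 µM; a drop in NADPH fluorescence below the no-compound background marks a TrxR1 substrate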
Procedure, shortened: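 Quantitative HTS in Tris-HCl buffer at pH 7.5 with EDTA and Tween-20, using rat TrxR1, 400 uM NADPH and 400 uM selenite (final). A fall in initial NADPH fluorescence relative to background marked substrate behaviour.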

[5] = biological target: Flap endonuclease 1 (Homo sapiens) (UniProt P39748); assay: qHTS Validation Assay for the Inhibitors of Human Flap endonuclease 1 (FEN1) (AID 488816); also: potency is read from the fitted curve at half-maximal effect
Procedure, shortened: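 Readings taken at 0 and 15 min after starting the reaction with 50 nM (final) substrate supplied the signal. Compounds had first sat with 10 nM FEN1 reagent for 15 min at room temperature. Values come from Hill-equation concentration-response fits.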

[6] = biological target: M-phase phosphoprotein 8 (Homo sapiens) (UniProt Q99549); assay: qHTS Validation Assay for Inhibitors for MPP8 Chromodomain Interactions with Methylated Histone Tails (AID 488949); also: nearly all actives have a fitted effect of over 55% in size; also: potency is read from the fitted curve at half-maximal effect
Procedure, shortened: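 MPP8 (50 nM) was pre-bound to 50 nM biotinylated H3(1-18)K9me3 peptide in PBS pH 7.4 with 0.01% Tween-20. Compounds were then added for 30 min at room temperature, and complex disruption was read by AlphaScreen with streptavidin donor and nickel-chelate acceptor beads.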

[7] = biological target: Methanococcus maripaludis chaperonin (MmCpn) (UniProt Q6LX38); assay: High-Throughput Screening for Modulators of Cytosolic Chaperonin Activity: MmCpn Primary Screen (AID 488978);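 also: 50 nM MmCpn enzyme hydrolysing 30 µM ATP at 37 °C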
Procedure, shortened: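 MmCpn at 50 nM final was preincubated 5 min at RT with compound. ATP was then added at 30 uM final for 10 min at 37 C. ADP formed was detected by Transcreener HTRF (665/590 nm).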

[8] = biological target: Transient receptor potential cation channel subfamily V member 1 (Homo sapiens) (UniProt Q8NER1); assay: HTS Assay for Compounds that Act as Enhancers of the Vanilloid Receptor 1 (AID 488979)
Procedure, shortened: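 Calcium influx kinetics via Fluo-8 (480/520 nm) in TRPV1-expressing cells, 2000/well cultured overnight at 35.5C. Compound-alone read 3 min (agonist phase), followed by EC20 capsaicin challenge for 2 min (enhancer phase).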

[9] = biological target: Thyrotropin receptor (Homo sapiens) (UniProt P16473); assay: qHTS Assay for Antagonists of the Thyroid Stimulating Hormone Receptor (AID 488980); also: series mostly up to about 58 µM
Procedure, shortened: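 TSHR-transfected HEK293 cells (2000/well) in HEPES-buffered HBSS with 70 uM RO 20-1724 were stimulated with 4 nM TSH (EC80, final) in the presence of compound. cAMP was measured by HTRF competition after lysis and 30 min at RT.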

[10] = biological target: D(1A) dopamine receptor (Homo sapiens) (UniProt P21728); assay: HTS Assay for Allosteric Agonists of the Human D1 Dopamine Receptor: Primary Screen for Antagonists (AID 488983);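 also: calcium flux response to an EC80 dopamine challenge measured with no-wash dye; nearly all actives have a fitted effect of over 65% in size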; also: potency is read from the fitted curve at half-maximal effect
Procedure, shortened: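 Tetracycline-induced HEK293 T-REx cells expressing force-coupled D1 were plated overnight at 30 C, dye-loaded for calcium, and read kinetically. Compounds were pinned in, then an EC80 dopamine challenge followed after 180 s to reveal antagonism.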

[11] = qHTS Validation Assay to Find Inhibitors of Chronic Active B-Cell Receptor Signaling (AID 485345; active = well fitted curve in the direction sought with a large enough effect in the main read-out, with a control signal flat, not every such curve was filed as active)
Procedure, shortened: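 Read-out: ratio of filter-corrected green (IkappaBalpha fusion) to red (native) luciferase signal in doxycycline-induced TMD8 cells after 4 h at 37C. Titration spanned 46 uM–3 nM; Data were normalised to basal cells and 10 uM MG-132 wells.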

[12] = biological target: Thioredoxin reductase 1, cytoplasmic (Rattus norvegicus) (UniProt O89049); assay: qHTS Assay for Inhibitors of Mammalian Selenoprotein Thioredoxin Reductase 1 (TrxR1) (AID 488773); details: Potency: inhibition; also: nearly all actives have a fitted effect of over 40% in size; also: potency is read from the fitted curve at half-maximal effect
Procedure, shortened: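 Steps: enzyme (90 nM) plus NADPH (400 uM final), 5 min at ~22 deg C; compound added, 15 min; selenite (400 uM final) added; fluorescence followed for 8 min. Concentration-response curves derived from the normalized delta values.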

[13] = biological target: Chromobox protein homolog 1 (Homo sapiens) (UniProt P83916); assay: qHTS Validation Assay for Inhibitors of HP1-beta Chromodomain Interactions with Methylated Histone Tails (AID 488953); also: nearly all actives have a fitted effect of over 50% in size; also: potency is read from the fitted curve at half-maximal effect
Procedure, shortened: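 HP1-beta (50 nM) was preincubated 30 min at room temperature with biotinylated H3(1-18)K9me3 peptide (50 nM) in PBS pH 7.4, 0.01% Tween-20, then with compounds 30 min. AlphaScreen signal was read after streptavidin donor/nickel chelate acceptor beads (10 ug/mL final).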

[14] = biological target: D(1A) dopamine receptor (Homo sapiens) (UniProt P21728); assay: HTS Assay for Allosteric Agonists of the Human D1 Dopamine Receptor: Primary Screen for Potentiators (AID 488982)
Procedure, shortened: (§1)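 Calcium flux in an inducible, force-coupled HEK293 Trex D1 line (overnight at 30 C): agonist mode is the 180 s kinetic read after compound; potentiator mode is the following 180 s read after dopamine at EC20.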

[15] = biological target: D(1A) dopamine receptor (Homo sapiens) (UniProt P21728); assay: HTS Assay for Allosteric Agonists of the Human D1 Dopamine Receptor: Primary Screen for Agonists (AID 488981); also: potency is read from the fitted curve at half-maximal effect
Procedure, shortened: as §1

[16] = Quantitative high throughput screen for delayed death inhibitors of the malarial parasite plastid, 96 hour incubation (AID 488745); also: series mostly up to about 29 µM; nearly all actives have a fitted effect of over 70% in size
Procedure, shortened: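 P. falciparum carrying an integrated firefly luciferase reporter, grown in erythrocytes (2% hematocrit, 0.1% parasitemia final) in RPMI 1640/0.5% Albumax, was exposed to compound for 96 h (two generations) at 37 C, 5% CO2. Luminescence decrease indicated growth inhibition.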

[17] = Quantitative high throughput screen for delayed death inhibitors of the malarial parasite plastid, 48 hour incubation (AID 488752); also: nearly all actives have a fitted effect of over 65% in size
Procedure, shortened: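 Erythrocytes infected with P. falciparum carrying an integrated firefly luciferase reporter (2% hematocrit, 0.1% parasitemia final) were exposed to compounds in RPMI 1640/0.5% Albumax for 48 h at 37 C, 5% CO2. Growth inhibition was scored as reduced luminescence.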

[18] = biological target: DNA polymerase III PolC-type (Bacillus subtilis (strain 168)) (UniProt P13267); assay: qHTS Validation Assay for the Inhibitors of DNA Replication in Gram-Positive Bacteria (AID 485295);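 also: PicoGreen fluorescence of double-stranded DNA made on primed circular M13 template; series mostly up to about 57 µM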
Procedure, shortened: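 Reconstituted B. subtilis Pol III holoenzyme (PolC, beta clamp, SSB, primase) preincubated with compound, then M13Gori single-stranded circular template with dNTPs/NTPs added; room temperature reaction. Stopped with EDTA/PicoGreen; dsDNA fluorescence read, EDTA as full-inhibition control.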

[19] = biological target: ATP-dependent 6-phosphofructokinase (Trypanosoma brucei brucei) (UniProt O15648); assay: qHTS Validation Assay to Find Inhibitors of T. brucei phosphofructokinase (AID 485368)
Procedure, shortened: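 Activity was normalized between 1x (1.25 nM) PFK wells as no inhibition and enzyme-free wells as full inhibition, from luminescence after ADP-Glo detection of ADP made from 0.5 mM F6P and 0.1 mM ATP over 45 min.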

[20] = biological target: Tyrosyl-DNA phosphodiesterase 1 (Homo sapiens) (UniProt Q9NUW8); assay: Confirmation Assay for Inhibitors of Tyrosyl-DNA Phosphodiesterase (TDP1) (AID 489007); details: recombinant human TDP1 enzymatic activity, dose-response; also: potency is read from the fitted curve at half-maximal effect; nearly all actives have a fitted effect of over 40% in size
Procedure, shortened: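 Recombinant E. coli-expressed Tdp1 (1 nM final) was preincubated with compounds 15 min at room temperature, then reacted 5 min with 15 nM 5'-biotin/3'-phosphotyrosine-FITC DNA substrate; cleavage read as loss of AlphaScreen signal (10 ug/ml beads, 10 min).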

Measured: Potency

Sequence of ATP-dependent 6-phosphofructokinase (Trypanosoma brucei brucei) (O15648 whole entry, looked up): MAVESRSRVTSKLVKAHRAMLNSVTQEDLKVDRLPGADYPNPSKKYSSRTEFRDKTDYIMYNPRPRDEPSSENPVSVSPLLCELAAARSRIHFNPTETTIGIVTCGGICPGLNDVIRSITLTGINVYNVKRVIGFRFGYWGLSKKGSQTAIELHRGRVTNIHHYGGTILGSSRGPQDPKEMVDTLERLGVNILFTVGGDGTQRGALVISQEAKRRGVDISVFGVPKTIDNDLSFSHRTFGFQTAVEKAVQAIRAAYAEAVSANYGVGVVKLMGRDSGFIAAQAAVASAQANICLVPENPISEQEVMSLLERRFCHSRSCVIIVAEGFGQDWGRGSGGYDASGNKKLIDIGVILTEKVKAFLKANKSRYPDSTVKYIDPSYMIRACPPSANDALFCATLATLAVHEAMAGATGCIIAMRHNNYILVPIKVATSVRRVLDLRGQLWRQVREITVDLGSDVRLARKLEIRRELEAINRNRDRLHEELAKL
Sequence of Thioredoxin reductase 1, cytoplasmic (Rattus norvegicus) (O89049 whole entry, looked up): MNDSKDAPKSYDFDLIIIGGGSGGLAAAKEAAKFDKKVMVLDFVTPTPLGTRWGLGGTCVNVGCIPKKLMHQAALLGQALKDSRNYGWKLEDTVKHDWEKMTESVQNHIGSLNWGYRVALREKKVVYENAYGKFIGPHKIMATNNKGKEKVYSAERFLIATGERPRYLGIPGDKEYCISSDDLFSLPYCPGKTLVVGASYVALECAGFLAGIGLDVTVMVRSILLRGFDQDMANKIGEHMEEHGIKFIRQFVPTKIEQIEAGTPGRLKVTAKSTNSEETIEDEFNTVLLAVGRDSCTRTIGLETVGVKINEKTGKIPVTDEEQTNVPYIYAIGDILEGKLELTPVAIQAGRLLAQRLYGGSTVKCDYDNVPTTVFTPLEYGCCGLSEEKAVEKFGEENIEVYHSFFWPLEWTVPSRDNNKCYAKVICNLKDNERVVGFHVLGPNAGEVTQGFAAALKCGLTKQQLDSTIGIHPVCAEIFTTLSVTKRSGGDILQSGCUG
Sequence of Ubiquitin carboxyl-terminal hydrolase 2 (Homo sapiens) (O75604 whole entry, looked up): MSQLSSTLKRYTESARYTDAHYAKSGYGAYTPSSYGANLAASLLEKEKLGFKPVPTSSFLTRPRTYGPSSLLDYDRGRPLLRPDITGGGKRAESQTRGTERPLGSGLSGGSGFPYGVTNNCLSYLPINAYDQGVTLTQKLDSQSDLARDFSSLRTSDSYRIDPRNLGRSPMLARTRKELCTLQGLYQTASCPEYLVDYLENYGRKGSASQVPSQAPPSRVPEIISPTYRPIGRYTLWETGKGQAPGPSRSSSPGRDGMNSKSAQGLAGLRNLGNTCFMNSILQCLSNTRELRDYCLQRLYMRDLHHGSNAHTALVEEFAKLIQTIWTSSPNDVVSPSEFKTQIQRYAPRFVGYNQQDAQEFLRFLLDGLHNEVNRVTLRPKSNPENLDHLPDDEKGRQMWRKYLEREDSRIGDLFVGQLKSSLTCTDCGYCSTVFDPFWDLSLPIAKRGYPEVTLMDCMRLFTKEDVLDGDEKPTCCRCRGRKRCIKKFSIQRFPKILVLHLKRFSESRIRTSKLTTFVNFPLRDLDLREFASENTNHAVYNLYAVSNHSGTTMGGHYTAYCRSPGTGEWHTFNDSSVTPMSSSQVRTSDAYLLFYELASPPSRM
Sequence of Beta-2 adrenergic receptor (Homo sapiens) (P07550 whole entry, looked up): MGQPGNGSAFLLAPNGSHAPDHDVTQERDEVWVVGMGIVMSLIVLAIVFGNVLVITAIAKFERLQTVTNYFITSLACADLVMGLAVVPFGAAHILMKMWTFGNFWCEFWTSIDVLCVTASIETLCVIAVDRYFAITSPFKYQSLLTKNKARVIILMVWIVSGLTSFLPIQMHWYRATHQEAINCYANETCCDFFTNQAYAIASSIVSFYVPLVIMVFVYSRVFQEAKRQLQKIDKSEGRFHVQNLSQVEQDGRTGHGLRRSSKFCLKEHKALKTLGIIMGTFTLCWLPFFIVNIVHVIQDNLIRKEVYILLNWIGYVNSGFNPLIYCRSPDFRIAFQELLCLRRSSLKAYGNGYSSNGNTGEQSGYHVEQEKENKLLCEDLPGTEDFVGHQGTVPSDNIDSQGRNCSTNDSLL
Sequence of Tumor susceptibility gene 101 protein (Homo sapiens) (Q99816 whole entry, looked up, the tested form may be a part): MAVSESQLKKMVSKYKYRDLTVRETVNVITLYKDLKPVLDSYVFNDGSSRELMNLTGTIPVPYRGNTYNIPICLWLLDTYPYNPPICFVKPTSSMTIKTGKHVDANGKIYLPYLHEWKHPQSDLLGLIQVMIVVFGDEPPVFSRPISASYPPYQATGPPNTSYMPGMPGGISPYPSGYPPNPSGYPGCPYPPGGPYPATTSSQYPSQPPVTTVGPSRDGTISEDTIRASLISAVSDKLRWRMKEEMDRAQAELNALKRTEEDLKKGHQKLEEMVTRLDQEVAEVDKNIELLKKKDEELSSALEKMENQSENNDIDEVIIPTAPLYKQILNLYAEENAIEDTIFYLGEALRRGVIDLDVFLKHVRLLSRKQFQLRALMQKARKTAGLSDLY
Sequence of Thyrotropin receptor (Homo sapiens) (P16473 whole entry, looked up): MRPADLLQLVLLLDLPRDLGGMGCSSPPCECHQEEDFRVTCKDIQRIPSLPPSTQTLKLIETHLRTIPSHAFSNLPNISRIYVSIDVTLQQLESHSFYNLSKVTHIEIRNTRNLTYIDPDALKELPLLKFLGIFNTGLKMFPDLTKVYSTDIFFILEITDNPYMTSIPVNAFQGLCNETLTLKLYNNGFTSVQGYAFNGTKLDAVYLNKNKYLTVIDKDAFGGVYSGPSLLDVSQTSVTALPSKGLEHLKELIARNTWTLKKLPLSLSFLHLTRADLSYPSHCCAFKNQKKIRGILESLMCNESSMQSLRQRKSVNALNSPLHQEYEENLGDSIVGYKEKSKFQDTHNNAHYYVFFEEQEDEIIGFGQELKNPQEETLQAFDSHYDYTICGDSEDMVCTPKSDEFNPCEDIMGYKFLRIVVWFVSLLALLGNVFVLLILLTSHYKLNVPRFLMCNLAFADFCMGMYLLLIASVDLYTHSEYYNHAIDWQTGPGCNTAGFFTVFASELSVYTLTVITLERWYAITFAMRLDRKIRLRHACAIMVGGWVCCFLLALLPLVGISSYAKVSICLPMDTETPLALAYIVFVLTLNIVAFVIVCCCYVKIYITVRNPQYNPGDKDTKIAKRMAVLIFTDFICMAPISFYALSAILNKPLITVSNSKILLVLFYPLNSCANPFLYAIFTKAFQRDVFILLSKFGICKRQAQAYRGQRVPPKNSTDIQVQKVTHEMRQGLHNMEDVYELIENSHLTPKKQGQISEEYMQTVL
Sequence of Methanococcus maripaludis chaperonin (MmCpn) (Q6LX38 1-543): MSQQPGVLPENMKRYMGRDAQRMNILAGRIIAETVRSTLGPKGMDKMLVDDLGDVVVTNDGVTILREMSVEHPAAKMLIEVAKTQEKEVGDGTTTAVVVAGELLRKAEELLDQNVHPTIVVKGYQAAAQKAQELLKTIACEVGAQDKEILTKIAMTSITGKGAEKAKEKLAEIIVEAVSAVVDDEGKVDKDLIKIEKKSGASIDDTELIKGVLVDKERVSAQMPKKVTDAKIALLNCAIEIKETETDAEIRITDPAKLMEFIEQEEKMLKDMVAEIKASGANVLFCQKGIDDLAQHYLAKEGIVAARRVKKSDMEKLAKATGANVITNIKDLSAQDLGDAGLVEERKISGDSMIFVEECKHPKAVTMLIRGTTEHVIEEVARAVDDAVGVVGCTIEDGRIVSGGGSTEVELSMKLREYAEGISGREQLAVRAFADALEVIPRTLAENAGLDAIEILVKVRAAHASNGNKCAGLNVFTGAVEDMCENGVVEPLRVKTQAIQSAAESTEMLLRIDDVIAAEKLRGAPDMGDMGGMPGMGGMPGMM
Sequence of Chromobox protein homolog 1 (Homo sapiens) (P83916 whole entry, looked up): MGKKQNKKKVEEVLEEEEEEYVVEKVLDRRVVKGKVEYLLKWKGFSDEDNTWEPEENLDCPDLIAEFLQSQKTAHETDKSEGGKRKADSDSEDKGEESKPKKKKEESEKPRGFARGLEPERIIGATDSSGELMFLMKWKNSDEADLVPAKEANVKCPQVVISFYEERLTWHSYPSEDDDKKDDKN
Sequence of Flap endonuclease 1 (Homo sapiens) (P39748 whole entry, looked up): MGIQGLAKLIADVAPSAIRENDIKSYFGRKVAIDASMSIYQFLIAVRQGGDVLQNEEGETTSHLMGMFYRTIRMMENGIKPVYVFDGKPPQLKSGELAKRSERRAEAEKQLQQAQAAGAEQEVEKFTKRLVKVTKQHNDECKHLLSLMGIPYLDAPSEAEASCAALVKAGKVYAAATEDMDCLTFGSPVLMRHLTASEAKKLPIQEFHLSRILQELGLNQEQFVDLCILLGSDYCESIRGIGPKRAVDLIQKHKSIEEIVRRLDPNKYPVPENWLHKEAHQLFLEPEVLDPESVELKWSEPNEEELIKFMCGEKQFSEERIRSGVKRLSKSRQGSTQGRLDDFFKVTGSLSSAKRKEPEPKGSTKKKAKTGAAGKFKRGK
Sequence of D(1A) dopamine receptor (Homo sapiens) (P21728 whole entry, looked up): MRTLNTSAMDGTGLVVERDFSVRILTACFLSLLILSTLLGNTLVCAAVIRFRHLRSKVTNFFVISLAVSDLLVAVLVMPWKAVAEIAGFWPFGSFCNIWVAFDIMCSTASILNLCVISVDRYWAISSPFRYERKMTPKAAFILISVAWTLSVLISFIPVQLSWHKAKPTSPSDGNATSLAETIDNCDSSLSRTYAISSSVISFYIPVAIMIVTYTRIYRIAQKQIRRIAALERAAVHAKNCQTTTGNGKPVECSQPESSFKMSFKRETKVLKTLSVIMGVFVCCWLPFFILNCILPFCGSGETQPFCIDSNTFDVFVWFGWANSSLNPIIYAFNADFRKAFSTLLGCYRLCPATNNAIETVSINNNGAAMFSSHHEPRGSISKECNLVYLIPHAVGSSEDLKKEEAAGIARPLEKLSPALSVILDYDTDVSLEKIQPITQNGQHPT

O=C(/C=C/c1ccc(O)cc1)c1ccc(O)cc1O
inactive: [1] | [2] | [3] | [4] | [5] | [6] | [7] | [8] | [9] | [10]

O=C(O)CC1CC(c2ccccc2)=NO1 (stereo not drawn)
inactive: [1] | [2] | [11] | [3] | [4] | [12] | [6] | [13] | [7] | [14] | [10]

Oc1ccccc1O
inactive: [1] | [2] | [3] | [4] | [7] | [8] | [9] | [15] | [14]

CC(=O)N[C@H](C(=O)O)C(C)(C)SN=O
not listed: [9] | [11] | [14] | [15] | [18] | [19] | [20]
inactive: all other assays above

CN1CCc2ccccc2Cc2[nH]c3ccccc3c2CC1
active: [10] 0.355 µM
50.1 µM (active) and inactive: [6]
inactive: [1] | [2] | [11] | [3] | [4] | [7] | [8] | [9] | [15] | [14]

O=C(/C=C/c1ccc(O)c(O)c1)OCCc1ccccc1
inactive: [1] | [2] | [3] | [4] | [12] | [5] | [7] | [8] | [9] | [14] | [10]

Cn1cc(C2=C(c3ccc(Cl)cc3Cl)C(=O)NC2=O)c2ccccc21
active: [15] 14.1 µM
not listed: [1] | [8] | [9] | [10] | [11] | [14] | [20]
inactive: all other assays above

CC(C)Cc1ccc([C@H](C)C(=O)O)cc1
not listed: [1] | [5] | [8] | [15] | [16] | [19] | [20]
inactive: all other assays above

N#C/C(=C\c1ccc(O)c(O)c1)C(=O)NCCCc1ccccc1
inactive: [1] | [2] | [3] | [4] | [12] | [7] | [8] | [9]
active: [6] 7.08 µM and 8.44 µM | [13] 5.62 µM

CC(=O)/C=C1\C(=O)N(C)c2ccccc21
inactive: [1] | [2] | [3] | [19] | [4] | [5] | [6] | [7] | [15]
active: [12] 29.9 µM | [13] 0.0532 µM | [10] 10 µM

Nc1ccn([C@@H]2O[C@H](CO)[C@@H](O)[C@@H]2O)c(=O)n1
inactive: [17] | [6] | [8]

N#C/C(=C\c1c[nH]c2ccccc12)C(=O)c1ccc(O)c(O)c1
active: [5] 4.23 µM | [6] 3.98 µM and 8.44 µM | [13] 3.55 µM
not listed: [11] | [18] | [19] | [20]
inactive: all other assays above

CO/N=C(\C(=O)N[C@@H]1C(=O)N2C(C(=O)O)=C(COC(C)=O)CS[C@H]12)c1csc(N)n1 (stereo in doubt)
active: [6] 56.2 µM | [20] 7.94 µM
inactive: [16] | [17] | [8] | [9]

NC[C@H]1O[C@@H](n2cnc3c(N)ncnc32)[C@H](O)[C@@H]1O
inactive: [1] | [2] | [3] | [19] | [4] | [12] | [6] | [13] | [7] | [15] | [14]

COc1cc2nc(N3CCN(C(=O)OCc4ccccc4)C(C(=O)NC(C)(C)C)C3)nc(N)c2cc1OC (stereo not drawn)
not listed: [5] | [9] | [11] | [16] | [17] | [18] | [19] | [20]
inactive: all other assays above

Nc1nc(Nc2ccccc2)nc2c1ncn2[C@@H]1O[C@H](CO)[C@@H](O)[C@H]1O
inactive: [1] | [2] | [3] | [4] | [12] | [5] | [6] | [13] | [7] | [15] | [10]

Cn1ncc(S(=O)(=O)Cc2ccccc2)c(Br)c1=O
inactive: [1] | [2] | [3] | [4] | [5] | [6] | [7] | [15] | [14] | [10]
active: [12] 0.947 µM

OC[C@H]1O[C@@H](n2cnc3c(NC4CCCCC4)ncnc32)[C@H](O)[C@@H]1O
not listed: [11] | [14] | [16] | [18] | [19] | [20]
inactive: all other assays above

— PubChem BioAssay (NCATS)
